The source of these data is paper PMC7819943, “Rice protein-binding microarrays: a tool to detect cis-acting elements near promoter regions in rice”.

In all, about 35,000 sequences were measured (“fluorescence intensity (a.u.)”: median about 10,000, highest 2% from about 52,000 on). The full list was thinned out, with the highest values kept by preference.

This experiment addresses T1, OsWOX13 (Oryza sativa, UniProt Q5QMM3 1-267).
T1 sequence: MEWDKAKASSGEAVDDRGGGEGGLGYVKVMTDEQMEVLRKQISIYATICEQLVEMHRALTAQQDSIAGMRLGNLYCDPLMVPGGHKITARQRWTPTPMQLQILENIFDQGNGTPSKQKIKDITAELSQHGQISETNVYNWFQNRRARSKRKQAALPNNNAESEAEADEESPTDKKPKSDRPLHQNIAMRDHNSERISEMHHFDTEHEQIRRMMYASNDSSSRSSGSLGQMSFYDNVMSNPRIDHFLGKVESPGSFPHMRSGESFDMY
Kind of experiment: protein-binding microarray (RPBM); PBS, 2% BSA, 51.3 ng/ul salmon testes DNA, 50 uM zinc acetate, 200 nM TF, 25 C, 1 h; high values mean tight binding. The following applies: protein: recombinant; tags: N-terminal polyhistidine and DsRed monomer fusion (pET32a); label: CyDye5-dUTP incorporated in the synthesized complementary strand; 3' TTTTT single-stranded linker to array surface; dsDNA, one strand shown. The gist of the method:
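Using Ni–NTA, transcription factors fused N-terminally to polyhistidine and DsRed were purified after expression in E. coli BL21-CodonPlus. These were incubated at 200 nM with a blocked, double-stranded custom Agilent array for 1 h at 25 °C in a buffer containing 50 µM zinc acetate, and the array was washed. The binding signal is per-feature fluorescence intensity (arbitrary units) on an Axon 4000B scanner.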
Consider “GTGGTTGTATTAAATATATTGATAGTTAGGTATATGAATACGGAGTCACCTAGTGCAG”, for which the binding signal was 4110 fluorescence intensity (a.u.). With “AATTAATTGTCTGATCAGTGATCTTTATTAACTGTCGACGCGGAGTCACCTAGTGCAG” the figure was 28400 fluorescence intensity (a.u.); with “CTAGCCACTTGGTATAATTGACTGAGTCTTGATAAAGCTTCGGAGTCACCTAGTGCAG”, 7350 fluorescence intensity (a.u.). For the sequence “TTATGGCTAATCATGAACTAATTAGACTCAAAAGATTCGTCGGAGTCACCTAGTGCAG”, the binding signal was 23700 fluorescence intensity (a.u.). Take “CATATTAATTGTTAAAGTTGTCATCATCCAAATTGTTATACGGAGTCACCTAGTGCAG”: the binding signal was 11100 fluorescence intensity (a.u.). Turning to “TAGATAGATAGATAGATATAGTTGGTGTGTTTGACCCTAGCGGAGTCACCTAGTGCAG”, the binding signal is 36400 fluorescence intensity (a.u.). “TAAATTAATTAATTAGGTATAAATGTAATTAAGCACATCGCGGAGTCACCTAGTGCAG”: the binding signal was 55000 fluorescence intensity (a.u.). With “TATCTGATGAGAGCAGATTGCCACACATCACAGCATGCAGCGGAGTCACCTAGTGCAG” the figure was 10300 fluorescence intensity (a.u.).

On to “ATAACATTATCATTATAGACATTGATATATGAGATAATAGCGGAGTCACCTAGTGCAG”, for which the binding signal was 6010 fluorescence intensity (a.u.). Consider “CATATGACCAGTTTAACTGCCATCATGCAGACACACAGGACGGAGTCACCTAGTGCAG”, for which the binding signal is 3410 fluorescence intensity (a.u.). To “ACTTAATTATGTTGTGGTTAATTAGCCCCGAAATGGTCGTCGGAGTCACCTAGTGCAG” belongs 52900 fluorescence intensity (a.u.); to “CCATTAGATTAGCACTAATTATCATACTTAGTCATTAGCTCGGAGTCACCTAGTGCAG”, 59100 fluorescence intensity (a.u.); to “ACTTGTATATTTGTGGATTGATACATTACATATTGATCTACGGAGTCACCTAGTGCAG”, 5160 fluorescence intensity (a.u.). Consider “ATCCTTATTAATTTAATTTAACAAAGTCAACTTGATTTCCCGGAGTCACCTAGTGCAG”, for which the binding signal is 23100 fluorescence intensity (a.u.).

With “CCAAAATTTGATAGAATCTATTCCGAAGCGTCCAATGTTTCGGAGTCACCTAGTGCAG”, the binding signal is 33400 fluorescence intensity (a.u.). With “ACACATAATGTAATCTATTTTGATATAACCAAAAGCTGTTCGGAGTCACCTAGTGCAG” the figure was 7540 fluorescence intensity (a.u.); with “TCCTCTCTTAATTAATTATTAGCTCGTGTTAATTGTTAAACGGAGTCACCTAGTGCAG”, 32800 fluorescence intensity (a.u.); with “TGTGATTAGTTCTAATTTAATATAGCAAGAACTAGTGGATCGGAGTCACCTAGTGCAG”, 53800 fluorescence intensity (a.u.).

For the sequence “GGGCCTGGTCCTGATTGGACTTCCTTATCTGTCTATCACACGGAGTCACCTAGTGCAG”, the binding signal was 10700 fluorescence intensity (a.u.). To “CCTGTTGATTGGTTAGCCCAGCCCATGATGTAGCCCATGACGGAGTCACCTAGTGCAG” belongs 38200 fluorescence intensity (a.u.); to “AAAAGCACATGATTATATCTCATTTTATGGTCTTAGAGCACGGAGTCACCTAGTGCAG”, 3350 fluorescence intensity (a.u.). To “ATAAATTGATGCCCAATTTTCGAAGATGCTCATAGGGGTGCGGAGTCACCTAGTGCAG” belongs 52500 fluorescence intensity (a.u.); to “AGAGTTGTAATTAACCTTTTCAGGTTGTATTGACTGCAAGCGGAGTCACCTAGTGCAG”, 3760 fluorescence intensity (a.u.); to “TGTTGGTTAAGTAATTAATTAAGTCTTGGCTATTGGCGATCGGAGTCACCTAGTGCAG”, 13500 fluorescence intensity (a.u.). To “TTTAATTGTTATGAACACGACAATGTAATCGGATCATAGACGGAGTCACCTAGTGCAG” belongs 10100 fluorescence intensity (a.u.).

With “AAAATATATAATTATTATTTATTTTATTATGACATGATATCGGAGTCACCTAGTGCAG”, the binding signal was 17400 fluorescence intensity (a.u.).

Regarding “TATATAATTTATTTAATTGGATTTACCAGTTTAAGGGGTTCGGAGTCACCTAGTGCAG”, the binding signal is 54300 fluorescence intensity (a.u.). With “ATGCAAAGTTGCAGGGATTGATTGGCTGTTTCGTTTGCTACGGAGTCACCTAGTGCAG” the figure was 21800 fluorescence intensity (a.u.). To “CGTTTAATTGTGTATATATATAGCCACATTAAAGTACACACGGAGTCACCTAGTGCAG” belongs 11100 fluorescence intensity (a.u.); to “ACATGTTTTATCAATTAGTAGTATGGGCATATTACTAGTGCGGAGTCACCTAGTGCAG”, 17800 fluorescence intensity (a.u.); to “TGCCCTTACCTGTGGTTTCTCCCGCGGCGGCGGGGTGGAGCGGAGTCACCTAGTGCAG”, 65500 fluorescence intensity (a.u.). To “CGTCTAATTAAGCGTAGACGATCTGATTCGCTAGCTCGCACGGAGTCACCTAGTGCAG” belongs 10600 fluorescence intensity (a.u.); to “AATTAATAATTGCAATAGTTAGGTTATGAAGACTTCAGAGCGGAGTCACCTAGTGCAG”, 15300 fluorescence intensity (a.u.); to “ATAATAAATATATTTACATTTAGACCCTCGATGTGTCATCCGGAGTCACCTAGTGCAG”, 3230 fluorescence intensity (a.u.). Turning to “TACAATTGATTATGTAAAGTTTGTGTCTTGTACTAGAGGGCGGAGTCACCTAGTGCAG”, the binding signal is 43900 fluorescence intensity (a.u.).

On to “AATTAATTAATTAGTCTGTTCTTATTGCTTAGTGTACTACCGGAGTCACCTAGTGCAG”, for which the binding signal was 53600 fluorescence intensity (a.u.).

Regarding “GTAGAGTAATTAAGTATATCCTTTTGTTCTAGTACATCGGCGGAGTCACCTAGTGCAG”, the binding signal is 4870 fluorescence intensity (a.u.).

Consider “TCACTGTTATTTAATTATATATATATATATATATTCATGCCGGAGTCACCTAGTGCAG”, for which the binding signal is 8880 fluorescence intensity (a.u.). With “TTCGCTTTGATGGACGGCTCAGATCGGCTCCTAATCCATCCGGAGTCACCTAGTGCAG” the figure was 3310 fluorescence intensity (a.u.); with “GCAAGTGTGATTGATCATTACTTGCTTGGTCTGATGGTTGCGGAGTCACCTAGTGCAG”, 48300 fluorescence intensity (a.u.); with “ATTCATATAATTTGTATCACCTCAATAATAATTGGTATCACGGAGTCACCTAGTGCAG”, 14700 fluorescence intensity (a.u.). To “AGTGATTAGTAGCAGCAGAAAGAGTGGAAGATTTAGAGGACGGAGTCACCTAGTGCAG” belongs 17800 fluorescence intensity (a.u.).
